# Results taken from the supplement of paper PMC7156485.
# ± gives the standard deviation of the averaged measurements.
# System: HCC1569
# Assay: cell number relative to DMSO (% of DMSO); higher = more cells (less growth inhibition / toxicity)
# Details: concentration: 10 µM; 24 h
# Outline: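 Cell number or H1.0 nuclear intensity appears as percent of the plate control, based on the median of replicates. Measurements came from HCC1569 and TDF cells exposed in triplicate to compounds at 10 µM for 24 h at 37 °C, then imaged in six fields per well at ×10. Positional effects were smoothed out of HCC1569 values.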
# 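Further: TDF denotes transformed human dermal fibroblasts of mesenchymal origin.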
row,SMILES,cell number
1,CNC1C(OC2OC(CO)C(N)C(O)C2O)OC2CC(N)C(OC3C(N)CC(N)C(O)C3O)OC2C1O (stereo not given) [Apramycin],106
2,NC(=O)c1ccc(-c2nc(-c3ccc4c(c3)OCCO4)c(-c3ccccn3)[nH]2)cc1,97.4
3,N#Cc1c(N(CC(=O)[O-])CC(=O)[O-])sc(C(=O)[O-])c1CC(=O)[O-].[Sr+2].[Sr+2],100
4,N#Cc1ccc(N2N=C3c4ccc(C(=O)O)cc4CCC3C2C2CCCC2)cc1Cl (stereo not given),101
5,Cl.Cl.Cl.Cl.NCCCNCCCCNCCCN [Spermine tetrahydrochloride],102
6,"CCCC(=O)O[C@]1(C(=O)CO)CC[C@H]2[C@@H]3CCC4=CC(=O)CC[C@]4(C)[C@H]3[C@@H](O)C[C@@]21C [(11beta)-11,21-dihydroxy-3,20-dioxopregn-4-en-17-yl butyrate]",97.4
7,CCOC(=O)CNC(=O)[C@@H]1CCCN1C(=O)Cc1ccccc1,102
8,CCCCCC(O)C=CC1C(O)CC(O)C1CC=CCCCC(=O)O (racemic),106
9,COc1c(C)c2c(c(O)c1CC=C(C)CCC(=O)O)C(=O)OC2 [Mycophenolic Acid],78.3 ± 3.8
10,CC(C)(C)C(=O)OCOC(=O)[C@@H]1N2C(=O)[C@@H](/N=C/N3CCCCCC3)[C@H]2SC1(C)C,84.7
11,NCCCCC(NC(CCc1ccccc1)C(=O)O)C(=O)N1CCCC1C(=O)O (stereo not given) [Lisinopril],105
12,CCCCCCCCCCCCCCCC(=O)NC(CN1CCOCC1)C(O)c1ccccc1 (racemic),103
13,CSCC[C@@H](C=O)NC(=O)[C@H](CC(C)C)NC(=O)[C@H](CC(C)C)NC(C)=O,99.2
14,CC(CCc1ccc(O)cc1)NCCc1ccc(O)c(O)c1.Cl (stereo not given) [Dobutamine.HCl],104
15,CC(C)n1cnc2c(NCc3ccccc3)nc(NCCO)nc21 [N9-Isopropylolomoucine],46
16,CCN(CC)Cc1ccc(C(=O)N(CCc2ccccc2OC)[C@@H]2CCNC2)cc1.Cl.Cl,98.5
17,CC(C)(C)c1ccc(C(O)CCCN2CCC(C(O)(c3ccccc3)c3ccccc3)CC2)cc1 (stereo not given) [Terfenadine],92.7 ± 3.6
18,Cc1cc(C)c(C=C2C(=O)Nc3ccccc32)[nH]1,102
19,Cl.Nc1nc2ccc(OC(F)(F)F)cc2s1 [Riluzole.HCl],101
20,CCOC(=O)C1=CC(OC(CC)CC)C(NC(C)=O)C(N)C1 (stereo not given) [Oseltamivir],104

row,SMILES,cell number
1,"CCCCCCCCCCCCCCCCCCOP(=O)([O-])OC1CC[N+](C)(C)CC1 [1,1-dimethylpiperidinium-4-yl octadecyl phosphate]",103
2,Cc1cc(=O)oc2cc(O)ccc12 [4-Methylumbelliferone],103
3,"CC1CCC(C(C)(C)O)CC2=C1CCC2C (single isomer, unassigned; (-)) [(-)-Guaiol]",99.2
4,C[N+](C)(C)CCO.[Br-] [Choline bromide],104
5,CCCCC=CCCCCCCCC(=O)O [9(Z)-Tetradecenoic acid],98.2
6,CCCCOc1cc(CC2CNC(=O)N2)ccc1OC (stereo not given),101
7,Cc1cn[nH]c1.Cl [4-Methylpyrazole hydrochloride],108
8,CC(=O)O/N=C1\C(=O)N(Cc2cc(Cl)ccc2Cl)c2ccc(Cl)cc21,99.5
9,Cc1ccc(F)cc1C(=O)Nc1ccc(C(=O)N2Cc3cccn3Cc3ccccc32)c(Cl)c1,91.6
10,Cc1c2c(c(O)c3c(O)cccc13)C(=O)OC2C1C(O)C(=O)C(C(N)=O)=C(O)C1N(C)C (racemic),93.9
11,COc1cc(-c2ccc(=O)[nH]n2)ccc1OC(F)F [Zardaverine],106 ± 5.7
12,CC(C)S(=O)(=O)N[C@H]1CCOC[C@@H]1c1ccc(-c2ccc(C#N)s2)cc1,100
13,N#CC(=Cc1ccc(O)c(O)c1)C(=O)NCCCc1ccccc1 [Tyrphostin AG 555],79.8
14,CC(=O)O.CN=C(N)NCCCC(N)C(=O)O [NG-Monomethyl-L-arginine acetate],100
15,CCCCCCCCC=CCCCCCCCC(=O)OCC(O)COP(=O)(O)O (stereo not given) [Lysophosphatidic acid],101
16,"C=C1CC23CC1(O)CCC2C12C=CC(O)C(C)(C(=O)O1)C2C3C(=O)O (single isomer, unassigned; (+)) [(+)-Gibberellic acid]",108
17,CC(Cc1ccccc1)Nc1ncnc2c1ncn2C1OC(CO)C(O)C1O (stereo not drawn) [R(-)-N6-(2-Phenylisopropyl)adenosine],107
18,N=c1nc(N2CCCCC2)cc(N)n1O [Minoxidil],99.9 ± 3.1
19,O=C1Cc2c([nH]c3ccc(Br)cc23)-c2ccccc2N1 [Kenpaulone],73.4
20,CCCCCCCCCCCCCC=CC(O)C(N)CO (stereo not given) [Sphingosine],103 ± 4.4
